This assay in a line: small-molecule binders of probe aInhba, primary screen, biochemical, small-molecule microarray, 635/667 nm fluorescence (AID 1148).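 Note: score merges 667nm spot fluorescence with signal-to-noise for antibody binding to printed compounds.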 The following applies: higher = more signal.
`CC(C)Cc1ccc(CN2CC[C@@H](NC(=O)Nc3ccccc3)C2)cc1` yielded a composite z-score of -0.148.
As for `CC(C)C[C@@H]1NC(=O)[C@@H]2C[C@H](C(=O)NCCCCN(C)C)[C@H](c3cccc(OCCO)c3)N2C1=O`, the figure is 0.0108; as for `CC1CC/C=C\[C@H]2OC34C=CCN(C(C)C)C(=O)[C@H]3N(CCCCCCO)C(=O)[C@@H]4C2C(=O)O1` (stereo not given in full), -0.323.
In turn, `COc1ccc(CCNC(=O)[C@@]2(Sc3ccc(C)cc3)CC(=O)N(C3Cc4ccccc4C3)[C@@H]2c2ccc(CO)cc2)cc1` registered a composite z-score of 0.507.
As for `COc1ccc(-c2nc(-c3ccccc3)c3c(c2C)CO[Si]3(C(C)C)C(C)C)cn1`, the figure is -0.0494; as for `CCCC[C@@H]1C[C@H]1[C@@H](NC(=O)c1cccs1)c1ccc(C(F)(F)F)cc1`, -0.147; as for `CN1C(=O)C2C=CC(C(O)c3ccc(F)cc3)N(Nc3ccccc3)C2C1=O` (stereo not given), 0.203.
As for `OCC1CC(c2ccccc2)=NO1` (stereo not given), the figure is -0.0405; as for `COC1OC[C@]2(C)[C@H]3C4=C(CN2C(=O)OC(C)(C)C)[C@H](C)C(CO)C(CO)C4CC[C@@H]13` (stereo not given in full), 0.109.
As for `NCCCCCCNC(=O)[C@@H]1C[C@@H]2C(=O)N[C@@H](CCCCN)C(=O)N2[C@@H]1c1cccc(OCCO)c1`, the figure is 0.094; as for `CCOC(=O)C1=C[C@@H](c2ccccc2)N(S(=O)(=O)c2ccc(C)cc2)[C@H]1c1ccccc1Cl`, -0.0221; as for `CCOc1cc(C(O)C2C=CC3C(=O)N(c4ccccc4)C(=O)C3N2Nc2ccc(C#N)cc2)ccc1O` (stereo not given), 0.288.
`CCCCCCCCCCC(O)C1C=CC2C(=O)N(C)C(=O)C2N1NC(=O)OC(C)(C)C` (stereo not given) displayed a composite z-score of 0.0198.
As for `NCCCCCNC(=O)[C@@H]1C[C@@H]2C(=O)NCC(=O)N2[C@@H]1c1cccc(OCCO)c1`, the figure is 0.188; as for `[N-]=[N+]=NCc1ccccc1[C@H]1OC(c2ccc(OCCCO)cc2)=N[C@@]1(CCS(=O)(=O)c1ccccc1)C(=O)N1CCCCC1`, 0.211; as for `CCOC(=O)C[C@H]1[C@H](OC(=O)c2ccccc2-c2ccccc2)[C@@H](NC(=O)c2ccc(-c3ccccc3)cc2)c2cc(OCCCO)ccc2N1C(=O)c1ccc2ccccc2n1`, -0.106.
As for `CCCCCCc1nc(C2CC2)cc2c1[Si](C(C)C)(C(C)C)OC2`, the figure is -0.261; as for `O=C1C[C@@](C(=O)NCCN2CCOCC2)(c2ccc([N+](=O)[O-])cc2)[C@@H](c2ccc(CO)cc2I)N1C1CCCCC1`, -0.0468.
With `COC(=O)[C@@]1(Cc2ccc(OC)cc2)[C@H]2c3cc(C(=O)N4CCCC4)n(Cc4c(-c5ccccc5)noc4C)c3C[C@H]2CN1C(=O)c1ccccc1`, the composite z-score stood at 0.659.
As for `CC(C)(C)N1CC=CC23O[C@@H]4C=CCCOC(=O)C4[C@H]2C(=O)N(CCO)[C@@H]3C1=O` (stereo not given in full), the figure is -0.237; as for `O=C1O[C@@H](c2ccccc2)[C@@H](c2ccccc2)N2[C@@H](c3ccccc3OCCO)[C@]3(C(=O)Nc4ccc(C#CCCO)cc43)[C@@H](C(=O)N3CCCCCCC3)[C@H]12`, 2.42; as for `CO[C@]12C=C(Br)[C@@H](C[C@@H]1c1cccc(C)c1)[C@@]1(CO1)C2=O`, -0.154.
As to `O=C1C2C=CC(C(O)c3ccccc3)N(Nc3ccccc3F)C2C(=O)N1c1ccccc1` (stereo not given), the composite z-score is -0.127.
Next, `CC[C@H]1C2=C3C(CC[C@H]4C(OCc5ccc(F)cc5C(F)(F)F)OC[C@](C)([C@@H]34)N(C(=O)OC(C)(C)C)C2)C(COC)C1COC` (stereo not given in full): 0.029; `Cc1ccc(S[C@]2(C(=O)O)CC(=O)N(C3Cc4ccccc4C3)[C@@H]2c2ccc(CO)cc2)cc1`: 0.0018.
As for `COc1ccc(NC(=O)O[C@H]2[C@H](OC(=O)Nc3ccccc3)[C@@H](OC(=O)Nc3ccccc3)[C@@H](OC)O[C@@H]2CO)cc1`, the figure is 0.0342; as for `CCCC[C@@H]1C[C@H]1[C@@H](NC(=O)Cc1ccccc1)c1ccc(-c2ccccc2)cc1`, -0.158.
On to `N#Cc1ccc(NN2C(C(O)c3ccc(F)cc3)C=CC3C(=O)N(c4ccccc4)C(=O)C32)cc1` (stereo not given), for which the composite z-score is -0.0791.
Regarding `[N-]=[N+]=NCc1ccccc1C[C@]1(C(N)=O)N=C(c2ccc(OCCCO)cc2)O[C@H]1c1ccccc1`, the composite z-score worked out at 0.0227.
Consider `COCCCNC(=O)[C@@]1(Cc2ccccc2N=[N+]=[N-])N=C(c2ccc(OCCCO)cc2)O[C@H]1c1ccccc1`, for which the composite z-score turned out to be 0.0589.
In turn, `CN(C)CCCNC(=O)[C@@H]1c2ccccc2C(=O)N(Cc2ccccc2Cl)[C@H]1c1ccc(CO)cc1` yielded a composite z-score of -0.182.
`C=C(/C(=C/C[C@H](OC(=O)c1ccncc1)c1ccc(CO)o1)c1cc(C(=O)OC)ccc1OC)C(C)C` yielded a composite z-score of 0.16.
The compound `C=CCC(OC(C)=O)[C@@H]1[C@@H](N(Cc2ccc(-c3cccc(C(F)(F)F)c3)o2)C(=O)c2ccc(-c3ccccc3)cc2)c2cc(OCCCO)ccc2N1C(=O)c1ccc2ccccc2n1` (stereo not given in full) showed a composite z-score of -0.0762.
Next, `CCCCN1CC=CC23O[C@@H]4/C=C\CCC(C)OC(=O)C4[C@H]2C(=O)N(C(CO)C(C)C)[C@@H]3C1=O` (stereo not given in full): -0.128; `[N-]=[N+]=Nc1ccccc1[C@H]1OC(c2ccc(OCCCO)cc2)=N[C@@]1(Cc1ccccc1)C(=O)N1CCCCC1`: 0.395.

For the origin of these results see PubChem BioAssay.
